Activity calls are given as the source filed them.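 Rule for the calls, unless noted: active = inhibition of the reporter signal at or above 50%; inactive = inhibition below 50%.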 Where a SMILES comes first, the peptide text is derived from it. [ ]: non-standard residue; d: D form. The star is where a group is joined. ξ: configuration not given here. Cbz = O=C(OCc1ccccc1)*; ξK = NCCCCC(N)C(=O)O
Legend:
[1] = inhibitors of TNFa-induced NFkB p65 translocation, primary screen, imaging, HUVEC, MLSMR starter and 10KST1 sets (AID 438;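 active = inhibition above 20% together with a positive visual image hit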;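 note: compound added about 3h40 before a 20 min TNFalpha stimulation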;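 for inhibition: signal is the nuclear over cytoplasmic p65 intensity ratio per well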); conditions: HUVEC TNFa-induced p65 nuclear translocation; cell count: measured here: nuclei count (cytotoxicity indicator), at 2.08 µM; inhibition: at 2 µM, stronger effect = higher value, 0% TNFa-plus-vehicle, 100% no-TNFa wells
[2] = reduction of polyQ htt aggregates in cells – imaging, exon1htt(103Q)mCFP cells, high-content imaging, primary screen (AID 483;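 active = visual image review flags a hit and inhibition of aggregation exceeds 20%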;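 note: compound exposure lasted 3 days before fixation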;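 for nuclei count: percent of the per-plate median nuclei count of sample wells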); conditions: exon1htt(103Q)mCFP cell line, aggregate imaging, at 2 µM; inhibition of aggregation: stronger effect = higher value; nuclei count: measured here: cell count, toxicity
[3] = endothelial E-selectin expression blockers – imaging, HUVEC, immunofluorescence, MLSMR starter and 10KST1 sets, primary screen (AID 487;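 active = visually confirmed hit in the image check and inhibition above 20%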;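 for inhibition: signal is fraction of cell area covered by stained E-selectin grains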;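 for nuclei count: 100% = median nuclei count of all wells on the same plate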); conditions: HUVEC TNFalpha-induced E-selectin immunofluorescence imaging, at 2 µM; inhibition: stronger effect = higher value; nuclei count: measured here: cell number, toxicity
[4] = target: Voltage-gated potassium channel subunit beta-2 (Rattus norvegicus) (UniProt P62483); assay: inhibitors of rat Kvbeta2 reductase activity – biochemical, NADPH fluorescence, primary screen (AID 622;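 active = fluorescence slope higher than the sample average by over 3 SD, cut at about -0.22 in these data, passing the limit was not always enough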;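 note: slope of raw intensity against log time taken from 70 to 1610 s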); conditions: recombinant KvBeta, 4-cyanobenzaldehyde reduction, at 10 µM, stronger effect = higher value
Voltage-gated potassium channel subunit beta-2 (Rattus norvegicus), sequence (P62483 whole entry, looked up): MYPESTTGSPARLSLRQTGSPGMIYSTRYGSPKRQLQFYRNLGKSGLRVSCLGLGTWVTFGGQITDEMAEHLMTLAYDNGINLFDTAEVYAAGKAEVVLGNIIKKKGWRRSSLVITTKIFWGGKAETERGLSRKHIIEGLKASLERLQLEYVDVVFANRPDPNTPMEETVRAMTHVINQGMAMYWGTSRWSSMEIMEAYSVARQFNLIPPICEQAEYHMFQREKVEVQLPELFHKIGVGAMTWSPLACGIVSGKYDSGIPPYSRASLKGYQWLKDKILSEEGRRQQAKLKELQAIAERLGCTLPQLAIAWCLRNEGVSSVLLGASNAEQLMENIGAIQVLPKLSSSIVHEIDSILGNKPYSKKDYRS

[5] = target: Voltage-gated potassium channel subunit beta-2 (Rattus norvegicus) (UniProt P62483); assay: enhancers of rat Kvbeta2 NADPH turnover – biochemical, NADPH fluorescence, primary screen (AID 623;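 active = NADPH fluorescence slope more negative than the mean of all samples by about 3 SD, 99.7% confidence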;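 note: fluorescence intensity change per second fitted from 20 to 320 s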); conditions: Recombinant KvBeta, NADPH fluorescence decrease slope, 10 min; at 10 µM; stronger effect = lower value
[6] = target: Alpha-2C adrenergic receptor (Homo sapiens) (UniProt P18825); assay: compounds altering alpha2C-coupled GIRK flux – cell-based, HEK293 alpha2C/GIRK1/2, thallium flux, primary screen (AID 624;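 active = fluorescence slope after compound addition differing from the mean of all screened samples at 99.7% confidence, in either direction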;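 note: slope of fluorescence ratio to pre-addition baseline per second over 15 to 24 s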); conditions: thallium flux BTC fluorescence, at 10 µM, actives lie on both sides
Alpha-2C adrenergic receptor (Homo sapiens), sequence (P18825 whole entry, looked up): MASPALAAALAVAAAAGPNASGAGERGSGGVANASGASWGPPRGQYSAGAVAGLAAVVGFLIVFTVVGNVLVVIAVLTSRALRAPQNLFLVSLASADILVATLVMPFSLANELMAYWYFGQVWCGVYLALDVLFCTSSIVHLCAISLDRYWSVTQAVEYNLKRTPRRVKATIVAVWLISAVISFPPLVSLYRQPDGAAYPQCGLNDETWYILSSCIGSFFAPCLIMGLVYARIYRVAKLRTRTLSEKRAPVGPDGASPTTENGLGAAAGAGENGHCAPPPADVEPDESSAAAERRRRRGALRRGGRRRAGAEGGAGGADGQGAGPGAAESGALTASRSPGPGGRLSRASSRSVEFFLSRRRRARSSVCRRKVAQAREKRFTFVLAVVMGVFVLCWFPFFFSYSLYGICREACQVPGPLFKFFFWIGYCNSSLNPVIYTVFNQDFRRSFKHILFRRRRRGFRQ

[7] = blockers of RIG-like receptor reporter activation – cell-based, Sendai virus stimulus, luciferase, 10K MLSCN set, TLR/RLR signaling modifier project, primary screen (AID 602276;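 active = inhibition at or above 50% at 10 µM; inactive = inhibition below 50%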;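 note: firefly luciferase from ISG56 promoter only with Renilla not read in this screen; 0% = Sendai virus plus DMSO and 100% = medium plus DMSO without virus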); conditions: HEK293 RL24 IRF3 luciferase reporter, at 10 µM, stronger effect = higher value
[8] = TLR3 IRF3 reporter activation blockers – cell-based, poly I:C stimulus, luciferase, 10K MLSCN set, primary screen (AID 602277); conditions: HEK293-TLR3 RL24 IRF3 luciferase reporter, at 10 µM, stronger effect = higher value

| SMILES | cell count [1] | inhibition [1] | inhibition of aggregation [2] | nuclei count [2] [%] | inhibition [3] | nuclei count [3] [%] | fluorescence slope [4] | NADPH fluorescence slope [5] | slope [6] | inhibition [7] | inhibition [8] |
| --- | --- | --- | --- | --- | --- | --- | --- | --- | --- | --- | --- |
| Cc1csc(NC(=O)C2CCCO2)n1 (stereo not drawn) | 725 | -11.4% (inactive) | -7.3% (inactive) | 101 | -133% (inactive) | 134 | -0.494 (inactive) | -5.6e-05 (inactive) | 0.00887 (inactive) | -2.56% (inactive) | 17.7% (inactive) |
| Cc1cc(C)cc(N(CC(=O)NC2CCC(C)CC2)S(=O)(=O)c2c(C)noc2C)c1 (stereo not drawn) | 753 | -6.3% (inactive) | 12.1% (inactive) | 114 | -27.2% (inactive) | 115 | -0.622 (inactive) | -3e-05 (inactive) | 0.00687 (inactive) | 7.51% (inactive) | 32.5% (inactive) |
| Cc1ccc(Cn2c(=N)c(C(=O)NCc3ccco3)cc3c(=O)n4ccccc4nc32)cc1 | 491 | 1.5% (inactive) | -19.4% (inactive) | 95.7 | -83% (inactive) | 106 | -0.279 (inactive) | -5.9e-05 (inactive) | 0.00216 (inactive) | -2.87% (inactive) | 10.3% (inactive) |
| O=c1c(-c2ccccc2)coc2c(CN3CCOCC3)c(O)ccc12 | 335 | -2.5% (inactive) | -6.5% (inactive) | 108 | -116% (inactive) | 129 | -0.0601 (active) | 4.4e-06 (inactive) | 0.00553 (inactive) | -3.14% (inactive) | 10.1% (inactive) |
| CN(Cc1ccccc1)Cc1nc2c(c(=O)n(C)c(=O)n2C)n1Cc1ccc(Cl)cc1 | 346 | -7.7% (inactive) | 22.2% (inactive) | 72.4 | -32.1% (inactive) | 161 | -0.612 (inactive) | -1.8e-05 (inactive) | 0.00317 (inactive) | -1.93% (inactive) | 2.58% (inactive) |
| COC(=O)c1ccccc1NC(=O)CSc1nc2c(c(=O)n(C)c(=O)n2C)n1C | 470 | 1% (inactive) | -5.1% (inactive) | 95.9 | 9.9% (inactive) | 119 | -0.382 (inactive) | 2e-05 (inactive) | 0.00766 (inactive) | -17.1% (inactive) | -34.2% (inactive) |
| O=S(NCc1ccco1)C12CC3CC(CC(C3)C1)C2 (stereo not drawn) | 426 | 12.5% (inactive) | 1.2% (inactive) | 102 | -2.2% (inactive) | 101 | -0.582 (inactive) | -2e-07 (inactive) | 0.00485 (inactive) | -5.22% (inactive) | 0.485% (inactive) |
| CCOC(=O)CN(C(=O)CSc1nnc(-c2ccncc2)n1CCCN(C)C)c1ccccc1 | 570 | -11.3% (inactive) | 12.2% (inactive) | 89.1 | -14.2% (inactive) | 92.8 | -0.615 (inactive) | -1.7e-05 (inactive) | 0.00606 (inactive) | 14.2% (inactive) | 30.4% (inactive) |
| COc1cc(C(=O)OC(C)CN2CCCC2)cc(OC)c1OC (stereo not drawn) | 286 | 2.9% (inactive) | -4.1% (inactive) | 101 | 30.9% (inactive) | 101 | -0.324 (inactive) | -5.1e-05 (inactive) | 0.00369 (inactive) | 5.11% (inactive) | 11.1% (inactive) |
| COc1ccc(CN(CC(=O)NCC2CCCO2)C(=O)CNS(=O)(=O)c2ccc(C)cc2)cc1 (stereo not drawn) | 589 | -20.2% (inactive) | -5.2% (inactive) | 119 | -52.4% (inactive) | 92.4 | 0.012 (inactive) | -3.8e-05 (inactive) | 0.00362 (inactive) | 9.43% (inactive) | 3.49% (inactive) |
| COc1cc(/C=N/n2cnnc2)ccc1OCC(=O)N1CCOCC1 | 378 | -0.8% (inactive) | -5.1% (inactive) | 125 | -4.3% (inactive) | 112 | -0.245 (inactive) | 7.4e-07 (inactive) | 0.00585 (inactive) | 5.73% (inactive) | 19.7% (inactive) |
| Cc1csc(NC(=O)c2ccoc2C)n1 | 435 | 1.3% (inactive) | -7.1% (inactive) | 90.7 | 9% (inactive) | 97.9 | -0.534 (inactive) | 2.1e-05 (inactive) | 0.00451 (inactive) | -53.3% (inactive) | -87.5% (inactive) |
| COc1ccccc1-n1c(=O)[nH]c2c(C(N)=O)nc(CC(C)C)nc21 | 809 | -0.5% (inactive) | -23.3% (inactive) | 105 | 2.2% (inactive) | 117 | -0.58 (inactive) | -3e-05 (inactive) | 0.00821 (inactive) | 13% (inactive) | 32.3% (inactive) |
| Cc1cc(C)cc(-n2nnc(C(=O)NCc3ccco3)c2N)c1 | 500 | 0.2% (inactive) | -20.1% (inactive) | 119 | -36.2% (inactive) | 107 | -0.557 (inactive) | -1.1e-05 (inactive) | 0.00643 (inactive) | -5.79% (inactive) | 100% (active) |
| COP(C)(=O)c1c(C)nn(-c2ccccc2)c1C (stereo not drawn) | 558 | 6.8% (inactive) | -0.1% (inactive) | 95.4 | -11.2% (inactive) | 112 | -0.424 (inactive) | -2.1e-06 (inactive) | 0.00629 (inactive) | 8.87% (inactive) | 37.6% (inactive) |
| N#CCCCCn1c(-c2cncs2)nc2ccccc21 | 431 | 14.1% (inactive) | 3.5% (inactive) | 101 | 22.2% (inactive) | 107 | -0.385 (inactive) | -4.5e-05 (inactive) | 0.00375 (inactive) | 14.5% (inactive) | 15.9% (inactive) |
| C=CCn1c(SCC(=O)Nc2cccc(OC)c2)nnc1-c1cccnc1 | 619 | -4.8% (inactive) | 0.3% (inactive) | 118 | -52.7% (inactive) | 104 | -0.527 (inactive) | -9.5e-06 (inactive) | 0.00671 (inactive) | 10.5% (inactive) | 16.9% (inactive) |
| Cc1cccc(CC(=O)Nc2c3c(nn2-c2cccc(Cl)c2)CS(=O)C3)c1 (stereo not drawn) | 394 | 1% (inactive) | -17.3% (inactive) | 106 | -27.9% (inactive) | 110 | -0.57 (inactive) | 2.8e-05 (inactive) | 0.00504 (inactive) | -10.3% (inactive) | -33.4% (inactive) |
| COC(=O)C(CCCCNC(=O)OCc1ccccc1)NC(=O)CN (stereo not drawn) (H-Gly-[ξK](Cbz)-OMe) | 529 | -6.5% (inactive) | 11.4% (inactive) | 104 | -14% (inactive) | 71.3 | -0.623 (inactive) | -2.9e-05 (inactive) | 0.00756 (inactive) | 4.8% (inactive) | 6.56% (inactive) |
| CN1CCN(CCCNC(=O)Cn2ncc3c4ccccc4n(C)c3c2=O)CC1 | 479 | -2.6% (inactive) | -7.2% (inactive) | 98 | -69.4% (inactive) | 100 | -0.615 (inactive) | -1.6e-07 (inactive) | 0.0065 (inactive) | -10.3% (inactive) | 35.3% (inactive) |
| CCCOC(=O)c1[nH]c2c(c1C)C(=O)CC(c1ccc(OC)c(OC)c1)C2 (stereo not drawn) | 235 | -2.8% (inactive) | 2.4% (inactive) | 101 | 17.6% (inactive) | 47.3 | -0.408 (inactive) | 8.6e-06 (inactive) | 0.00378 (inactive) | -11.5% (inactive) | -41.9% (inactive) |
| O=C(c1c(Cl)nc2sccn12)N(C(=O)c1c(Cl)nc2sccn12)c1ccc(Cl)cn1 | 819 | 3.8% (inactive) | -20.1% (inactive) | 103 | -97.4% (inactive) | 126 | -0.465 (inactive) | 7.2e-06 (inactive) | 0.00593 (inactive) | -31.5% (inactive) | -77.8% (inactive) |
| O=C(Nc1cccc2ccccc12)N1CCOCC1 | 654 | -3.4% (inactive) | -12% (inactive) | 116 | -33.2% (inactive) | 106 | -0.341 (inactive) | -6.3e-05 (inactive) | 0.00634 (inactive) | 18.7% (inactive) | 23.7% (inactive) |
| CC(C)CC(c1nnnn1CC1CCCO1)N1CCN(Cc2ccc3c(c2)OCO3)CC1 (stereo not drawn) | 474 | 1% (inactive) | -18.9% (inactive) | 129 | -21.2% (inactive) | 111 | -0.472 (inactive) | -3.8e-05 (inactive) | 0.00652 (inactive) | -28.6% (inactive) | 25% (inactive) |
| CC(=O)NC(C)c1nc2ccccc2n1C(C)C (stereo not drawn) | 588 | 11.5% (inactive) | -2.2% (inactive) | 98.7 | -50.6% (inactive) | 121 | -0.551 (inactive) | -2.4e-05 (inactive) | 0.00604 (inactive) | 14.5% (inactive) | 42.2% (inactive) |
| Cc1cc(NC(=O)CCC(=O)N(CC(=O)NC2CCCC2)Cc2ccc(F)cc2)no1 | 402 | 0.8% (inactive) | -35.1% (inactive) | 103 | -48.3% (inactive) | 122 | -0.421 (inactive) | -3.6e-05 (inactive) | 0.00498 (inactive) | 14.9% (inactive) | 13.1% (inactive) |
| CCc1nnc(NC(=O)CSc2nnc(CSc3nc(C)cc(C)n3)n2CC)s1 | 424 | -5% (inactive) | -13.6% (inactive) | 128 | -40.7% (inactive) | 129 | -0.37 (inactive) | 8.3e-06 (inactive) | 0.00824 (inactive) | -5.81% (inactive) | -12.1% (inactive) |
| COc1ccc(CC(=O)Nc2c3c(nn2-c2cccc(Cl)c2)CS(=O)C3)cc1 (stereo not drawn) | 466 | 5.7% (inactive) | -8.1% (inactive) | 101 | -43.1% (inactive) | 87.6 | -0.492 (inactive) | 2.6e-05 (inactive) | 0.00562 (inactive) | 9.81% (inactive) | 14.2% (inactive) |

Reference: PubChem BioAssay
